Bioassay records as filed in PubChem BioAssay.
TTR transcr act = activators of transthyretin transcription | 92,000 tested, 1.3% active | SH-SY5Y TTR promoter Gaussia luciferase, luminescence; 100% = recombinant luciferase protein wells | activation, % at 16.7 µM | AID 1117267;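 active means activation above the mean of all tested compounds plus 3 SD, cut at about 9.5% in these data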;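 further: cells exposed to compounds for one day before reading; 0% = median of all test compound wells on the plate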
TTR inh HuH7 = HuH7 TTR transcription inhibition, counter-screen; shares compounds with TTR transcr act; HuH7 TTR promoter-Gaussia luciferase reporter, luminescence; inhibition, % at 16.7 µM; 1,100 tested, 4% active; AID 1117279;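 active means average inhibition above the solvent-only control wells' mean plus 3 SD, cut at about 15% in these data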;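 further: 0% = cells with DMSO only and 100% = cells with inhibitor control FD; inhibitors lower well luminescence so higher value means more inhibition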
TTR act confirm = human TTR transcription activation, confirmation | shares compounds with TTR transcr act | 1,100 tested, under 10 active | activation, % at 16.7 µM | SHSY5Y TTR promoter Gaussia luciferase, luminescence; 100% = purified Lucia enzyme wells, no cells;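 active means mean activation above a set limit taken from the earlier primary screen, cut at about 11% in these data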;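 further: 0% = DMSO-treated cells and 100% = recombinant Lucia luciferase without cells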
* = called active by the depositor. The sample as a whole holds a higher share of hits than the screen did.

SMILES | TTR transcr act | others
COC(=O)[C@@H]1C[C@H]1[C@@H](NS(=O)(=O)c1ccccc1)c1ccccc1 | 10* | TTR inh HuH7=-17;TTR act confirm=-1
CC(=O)Nc1sc2c(c1-c1nc3ccccc3s1)CCCNC2 | 7
C/C(=N\NC(=O)c1ccccn1)c1ccc(Cl)cc1 | -2
O=C(Cc1ccccc1)NN1C(=O)C2C3C=CC(C4CC34)C2C1=O (centres undefined) | 10* | TTR inh HuH7=-13;TTR act confirm=-1
Nc1c(C(=O)N2CCOCC2)cnn1Cc1ccccc1 | 0
O=S(=O)(c1ccc(SCCOc2ccc(Cl)cc2)nc1)N1CCCC1 | 21* | TTR inh HuH7=7;TTR act confirm=-1
Cc1cc(-c2cc(-c3ccc(Cl)cc3)on2)nc(NC2CCCC2)n1 | 9.8* | TTR inh HuH7=-3;TTR act confirm=1
COC(=O)[C@]1(C)CN(C(=O)OC(C)(C)C)C2=C1C(=O)C[C@](C)(C(=O)OC(C)(C)C)C2 | 0
Cc1c(NC(=O)c2ccc(NC(=O)C3CC3)cc2)cccc1C(=O)O | 1
COC(=O)C(CC(C)C)NC(=O)/C=C/c1ccccc1Cl (centres undefined) | -2
CC(C)(C)OC(=O)NC(Cc1ccccc1)C1CC(C#N)C(=O)O1 (centres undefined) | 1
O=C(COc1ccc(Cl)cc1)NCc1nnc(SCC(=O)NCc2ccc3c(c2)OCO3)o1 | -1
Cc1ccc(N=C2SC(C(=O)Nc3ccc(OC(F)(F)F)cc3)C(N)=C2C(=O)Nc2c(C)cc(C)cc2C)cc1 (centres undefined) | 9.8*
CN(C)C(=O)c1ccc(OCC(F)(F)F)nc1 | 13* | TTR inh HuH7=-9;TTR act confirm=-1
CCC(C)Sc1ccc([C@@H]2[C@@H]3C(=O)N(C)C(=O)[C@@H]3[C@]3(C(=O)OC)CCCCN23)cc1 (some centres undefined) | -2
c1cncc(CNc2nc(N3CCOCC3)nc(N3CCOCC3)n2)c1 | 1
Cc1cc(Br)cc2c1N(C)C(=O)C2(c1ccc(O)cc1)c1ccc(O)cc1 | 47* | TTR inh HuH7=-5;TTR act confirm=2
CN(CC(=O)Nc1ccc(S(N)(=O)=O)cc1)Cc1ccccc1F | 16* | TTR inh HuH7=-1;TTR act confirm=1
CN1C(=O)C(c2cn(C)c3ccccc23)(c2cn(C)c3ccccc23)c2cc(Br)ccc21 | 0
C=CCC[C@@H](Cc1ccc(F)cc1)C(=O)OC[C@@H](Cc1ccccc1)NC(=O)[C@H](CC=C)CC(=O)NCCO | -1
Cc1nc2ccccn2c1C(O)(c1ccccc1)c1ccccc1 | -2
CC(C)c1ccccc1NC(=O)CCCC(=O)O | 1
CCCN(N=Nc1cccc([N+](=O)[O-])c1)c1cccc([N+](=O)[O-])c1 | -2
COc1ccc(N(C(C)C(=O)N/N=C/c2ccc(OC)c(OC)c2)S(C)(=O)=O)cc1 (centres undefined) | -1
Cn1c(NC(=O)Cc2cccs2)cc(=O)n(C)c1=O | 2
SMILES | TTR transcr act | others
CSc1ncccc1C(=O)NNC(=O)c1csc(N2CCOCC2)n1 | 1
CC1CCN(CC(=O)NCCc2ccc(F)cc2)CC1 | -1
CCn1c(N2CCN(S(=O)(=O)c3ccc(OC)cc3)CC2)nc2ccccc21 | 14* | TTR inh HuH7=-12;TTR act confirm=-1
O=C(Nc1ccccc1)Nc1csc2ccccc12 | -1
COc1cccc(C(=O)NCCC2=CCCCC2)c1OC | 1
O=C(NCCCc1ccccc1)[C@H](CO)NC1(C(=O)NCCc2c[nH]c3ccccc23)CCCCC1 | 2
CCOC(=O)N1CCN(C(=O)C(=O)NN)CC1 | 1
C[C@@H](NS(=O)(=O)c1c(F)cccc1F)c1ccccc1 | -1
O=C(CCN1CCOCC1)NCc1ccccc1 | 1
Cc1ccsc1C(=O)OCC(=O)N(Cc1ccccc1)C(C)C | 2
COc1cccc(OCc2cc(C(=O)N3CCCC3c3ccccn3)no2)c1 (centres undefined) | -1
O=C(OCC#CCSc1nnc(-c2cccc3ccccc23)o1)C1CCC1 | 3
O=C(/C(=N\Nc1ccccc1)Sc1nnnn1-c1ccccc1)c1ccccc1 | -2
COc1ccc(CNC(=O)CNC(=O)c2ccc(C(C)(C)C)cc2)cc1OC | 13* | TTR inh HuH7=-18;TTR act confirm=0
CC(C)NC(=O)CSc1nc(N)c(NC(=O)c2ccccc2F)c(=O)[nH]1 | 1
CC1(C)CC(Cc2nc(=S)[nH][nH]2)C(=O)O1 (centres undefined) | 0
COc1cccc(NC(=O)CN2C(=O)NC(CCc3ccccc3)C2=O)c1 (centres undefined) | 1
O=C(Nc1nc2ncccn2c1-c1ccc(F)cc1)c1ccc(F)cc1 | -1
Cc1noc(C)c1S(=O)(=O)N(Cc1ccccc1)C(C)C | 2
COC(=O)[C@]12CCCCC=C1N(Cc1ccc(OC)cc1)C(=O)[C@@H]2CC(=O)NCc1ccc(C)o1 | 2
Cc1ccc(OCC(O)CN2CCN(c3ccccn3)CC2)c(C)c1 (centres undefined) | -4
COc1ccc(CN2C(=O)c3ccnn3CC2(C)c2nnnn2-c2c(C)cccc2C)cc1 (centres undefined) | 0
CN(C(=O)c1cccc(NC(=O)Cc2cccc(NC(=O)C3CCCN(C(=O)C4CCCCC4)C3)c2)c1)C1CCC1 (centres undefined) | 1
O=C(c1ccccc1)N1CCN(Cc2cccc(Oc3ccccc3)c2)CC1 | -2
CCOC(=O)C1(Cc2ccccc2)CCN(Cc2cn[nH]c2-c2ccccc2)CC1 | -1
O=C(CNC(=S)N(Cc1ccccc1)Cc1cccnc1)NC1CC1 | 5
